Measurements: PubChem BioAssay AID687014 (The Scripps Research Institute Molecular Screening Center, 2013)
The whole screen tested about 370,000 compounds, of which about 6,800 (1.8%) were called active. The sample as a whole holds a higher share of actives than the screen did. Unmarked numbers belong to inactive results.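 The calls were made as follows: active = activation above a cutoff set at the mean of all screened compounds plus 3 SD (cut at about 10% in these data); inactive = the rest.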

These compounds were tested on Nuclear hormone receptor DAF-12 (Heterodera glycines), GAL4 fusion (assay: hgDAF-12 GAL4 fusion reporter activation – cell-based, luminescence, HEK293, UAS-luciferase, primary screen (AID 687014;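 also: 0% = DMSO wells and 100% = sodium butyrate wells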)). Conditions: HEK293 GAL4-hgDAF12 UAS-luciferase reporter, agonist luminescence; at 6.8 µM; active compounds read high; normalized to butyrate control.

Row | Compound | activation
1 | O=C(Nc1ccc(-c2nnc(-c3ccccc3)o2)cc1)C1CCCO1 (stereo not drawn) | 13.7% (active)
2 | COc1ccc(C2CC=C(C(=O)O)C(c3ccccc3F)N2S(=O)(=O)c2ccc(C)cc2)cc1OC (stereo not drawn) | 3.93%
3 | Cc1nc(N2CCCCC2)sc1C=O | 1.15%
4 | O=c1oc2ccccc2cc1-c1cn(-c2ccccc2)c(=S)[nH]1 | -16.8%
5 | COc1ccc(-n2c(C)nn(CC3CC3)c2=O)cc1 | -0.88%
6 | N=c1c2c3c(sc2nc2n1CCCCC2)CCCC3 | 2.26%
7 | Cn1c(NCc2cccnc2)nc2cc(-c3ccc(F)cc3)sc2c1=O | 8.39%
8 | COc1cccc(CNC(=O)C2CCCN(c3nc4ccccc4o3)C2)c1OC (stereo not drawn) | 1.01%
9 | CC(C(=O)N=Nc1c(O)n(C)c2ccc(Br)cc12)n1cnc2ccccc2c1=O (stereo not drawn) | 0.17%
10 | CCOc1c(N2CCCCC2)c(=O)c1=O | -2.21%
11 | O=C(O)c1ccc(N/N=C/c2cn(-c3ccccc3)nc2-c2cccs2)cc1 | 16.3% (active)
12 | CC(=O)c1ccc(Nc2nc(C(N)c3ccccc3)cs2)cc1 (stereo not drawn) | 2.66%
13 | O=C(Nc1cccc(Cl)c1)c1cncn1-c1ccc(F)cc1 | 1.29%
14 | C=CCN1C(=O)[C@@H](CC(=O)N2CCN(C(=O)OCC)CC2)[C@]2(C(=O)OCC)CCCCC/C=C/12 | -0.26%
15 | Cc1ccccc1Nc1nc(N)nc(CSc2ccccc2)n1 | 16.4% (active)
16 | COc1ccc(OCc2cc(C(=O)NCC3(C)COC3)no2)c(Cl)c1 | 0.38%
17 | Cc1csc2nc(COC(=O)c3cccc(N(C)C)c3)cc(=O)n12 | 1.98%
18 | CC(C)C(=O)Nc1oc(-c2ccccc2)cc1C#N | -0.28%
19 | COC(=O)C1=C(C)N(Cc2ccc(C(F)(F)F)cc2)C(=NCc2ccc(C(F)(F)F)cc2)NC1c1cccc(Cl)c1 (stereo not drawn) | 6.59%
20 | O=C(Nc1ccc(S(=O)(=O)N2CCc3ccccc3C2)cc1)c1ccccc1 | -0.73%

Row | Compound | activation
21 | O=S(=O)(c1cccs1)N1CCCc2nc(-c3ccc(Br)cc3)ccc21 | -0.93%
22 | Cc1cccc(NC(=O)c2ccc3ccccc3n2)n1 | 14.8% (active)
23 | CCOC(=O)C1=CN(Cc2ccc(Br)cc2)S(=O)(=O)N(C)C1C (stereo not drawn) | 0.23%
24 | CS(=O)(=O)N1CCc2cc(C(=O)Nc3ccccc3)ccc21 | 2.16%
25 | Oc1ccc(-c2cccc(-c3ccc(O)cc3)c2)cc1 | 7.62%
26 | Cc1cccc(-n2ncc(Cl)c(Cl)c2=O)c1 | -2.03%
27 | c1csc(-c2nc(-c3ccncc3)no2)c1 | 10.9% (active)
28 | N/C(=N\OC(=O)CC1CCCCC1)c1ccccc1 | 0.73%
29 | COC(=O)C1=C(C)N(Cc2ccccc2C(F)(F)F)C(=NCc2ccc(OC)cc2)NC1c1cccc(C(F)(F)F)c1 (stereo not drawn) | -1.71%
30 | CCn1c2ccc(F)cc2c2nnc(SCCN3CCOCC3)nc21 | 0.7%
31 | Cc1ccc(Cn2cc(CN3[C@@H](CC(C)C)COc4ccc(Cl)cc4S3(=O)=O)nn2)cc1 | 0.41%
32 | Cc1cccc(C(=O)Nc2c(-c3ccc(F)cc3)nc3ncccn23)c1 | -2.47%
33 | Cc1ccccc1NC(=O)COC(=O)c1ccc(Sc2ncn[nH]2)c([N+](=O)[O-])c1 | 1.49%
34 | COC(=O)c1cc(S(=O)(=O)N2CCN(c3ccccc3C)CC2)cn1C | -4.6%
35 | O=C(CSc1nnc(-c2ccco2)o1)NCC(=O)c1ccccc1 | -1.52%
36 | CCOC(=O)[C@]12CCCC=C1N(Cc1ccc(OC)cc1)C(=O)[C@@H]2CC(=O)N1CCOCC1 | 0.99%
37 | Cc1ccc(-n2c(SCC(=O)Nc3ccc(S(=O)(=O)Nc4nccs4)cc3)nnc2-c2ccncc2)cc1 | -0.9%
38 | Cc1ccc(S(=O)(=O)N(C)C)cc1NC(=O)COC(=O)C1COc2ccccc2O1 (stereo not drawn) | 1.41%
39 | CCc1ccccc1S(=O)(=O)Cc1ccc(C(=O)NCCc2ccccc2)o1 | -1.29%
40 | COc1ccc(Nc2ncc(F)c(N3CCOCC3)n2)cc1 | 18.6% (active)

Row | Compound | activation
41 | Brc1ccc(COCCc2cn(Cc3ccccc3)c3ccccc23)cc1 | 0.93%
42 | COc1ccccc1-c1cc(C(=O)N2CCCCC2)no1 | 11.7% (active)
43 | NS(=O)(=O)c1ccc2nc(NC(=O)CS(=O)(=O)c3ccc(F)cc3)sc2c1 | 2.11%
44 | COc1ccc2[nH]c(=O)c(CN(CC3CCCO3)C(=O)Nc3ccccc3)cc2c1 (stereo not drawn) | -1.35%
45 | Cc1ccc(SCCSc2ncccn2)cc1 | 17.8% (active)
46 | COC(CNC(=O)[C@H](Cc1ccccc1)NC1(C(=O)NC2CCCCC2)CCCCC1)OC | 1.76%
47 | CNCC(O)CN1CCN(c2ccccc2OC)CC1 (stereo not drawn) | -4.94%
48 | C[C@@H]1CN([C@H](C)CO)S(=O)(=O)c2ccc(C#C[C@@H](C)O)cc2O[C@@H]1CN(C)Cc1ccc(-c2ccccc2)cc1 | 2.28%
49 | O=c1c(-c2ccccc2)coc2cc(O)ccc12 | 11.4% (active)
50 | C=CCNc1cnn(-c2ccc(C)cc2)c(=O)c1Cl | 12.7% (active)
51 | C/C=C/c1ccc(OCCOc2ccc(C=O)cc2OC)c(OC)c1 | 1.06%
52 | Cc1nn2c3cc(N4CCOCC4)ccc3nc2c2ccccc12 | 11.4% (active)
53 | Cc1cc(C)n2ncc(C(=O)Nc3ccc4c(c3)OCCO4)c2n1 | 4.4%
54 | CC(=O)N1Cc2ccccc2CC1C(=O)O (stereo not drawn) | 2.94%
55 | COc1ccc(C2Nc3ccccc3C(=O)N2Cc2cccs2)cc1COc1c(C)cccc1C (stereo not drawn) | 1.89%
56 | CN1CCCc2nc(-c3ccccc3)ccc21 | 7.25%
57 | O=C(CSC(=S)N1CCCCC1)c1c(F)cccc1F | 16.9% (active)
58 | CCOC(=O)c1cc(-c2ccc(Cl)s2)nc2c1c(C)nn2C | -0.72%
